Our source for the growth values is PubChem BioAssay (NCI).

About 83,000 compounds went through this panel and 20% of them were active in at least one assay; those are over-represented in the sample as a whole.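 The endpoint reported here, percent growth, reads 100 for growth as untreated, 0 for no net growth and -100 for all cells dead.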 A number with no mark means an inactive call. Activity calls are given as the source filed them. The calls were made as follows: active = growth percent below 10; inactive = the rest.

Some test systems named below: SR leukemia; RPMI-8226 leukemia; OVCAR-8 ovarian; OVCAR-5 ovarian; OVCAR-4 ovarian; SK-OV-3 ovarian; IGROV1 ovarian; OVCAR-3 ovarian; HS 578T breast; NCI/ADR-RES ovarian; T-47D breast; BT-549 breast; MDA-MB-435 melanoma; SW-620 colon; MCF7 breast; HCT-116 colon; HCC-2998 colon; KM12 colon.
Common to all, as to experiment: NCI-60 one-dose screen, 48 h (100 = growth as untreated, 0 = no growth, -100 = all killed)
What all share (conditions): 10 µM unless noted

Take `Cc1ccc(N(CC(=O)Nc2ccc(S(=O)(=O)NC3CCN(C)CC3)cc2)S(=O)(=O)c2ccc(Cl)cc2)cc1`: the growth is 5.99% (active) in the assay on SR leukemia; 65.6% in the assay with RPMI-8226 leukemia; 96.2% in the assay on OVCAR-8 ovarian; 91.6% in the assay with OVCAR-5 ovarian; 87.8% in the assay with OVCAR-4 ovarian; 105% in the assay with SK-OV-3 ovarian. The growth was 85.7% in the assay on IGROV1 ovarian; 72.5% with OVCAR-3 ovarian; 69.5% with HS 578T breast; 98.6% in the assay on NCI/ADR-RES ovarian; 58.4% with T-47D breast; 86.6% with BT-549 breast. For the same molecule, the growth in the assay on MDA-MB-435 melanoma was -44.3% (active); in the assay on SW-620 colon, 10.1%; in the assay with MCF7 breast, 39%; in the assay on HCT-116 colon, 47.6%; with HCC-2998 colon, 30.4%; in the assay on KM12 colon, 61.2%.
Regarding `COc1cccc(-c2nn(-c3ccccc3)cc2-c2ccnc(NCCCN)c2)c1`, the growth in the assay with SR leukemia is -10.5% (active); with RPMI-8226 leukemia it was 44%; in the assay on OVCAR-8 ovarian, 62%; in the assay with OVCAR-5 ovarian it was 95.8%; in the assay on OVCAR-4 ovarian it was 63.8%; in the assay with SK-OV-3 ovarian, 70.9%. The growth with IGROV1 ovarian is 54.4%; in the assay with OVCAR-3 ovarian, 29.2%; with HS 578T breast, 43.6%; with NCI/ADR-RES ovarian, 25%; with T-47D breast, 59.1%; in the assay with BT-549 breast, 68.6%. In addition, the growth in the assay with MDA-MB-435 melanoma is -6.82% (active); in the assay on SW-620 colon it was 43.5%; in the assay on MCF7 breast, 41.8%; with HCT-116 colon, 45.1%; with HCC-2998 colon it was 65.6%; with KM12 colon, 71.9%.
`Fc1ccc(Nc2nnc(-c3ccc(Cl)cc3)o2)cc1`: the growth in the assay with SR leukemia was 90.8%; in the assay on RPMI-8226 leukemia it was 99.8%; in the assay on OVCAR-8 ovarian, 86.7%; with OVCAR-5 ovarian it was 98.3%; in the assay on OVCAR-4 ovarian it was 94.7%; with SK-OV-3 ovarian, 77.4%. In addition, the growth with IGROV1 ovarian was 90.2%; in the assay on OVCAR-3 ovarian, 110%; with HS 578T breast it was 107%; with NCI/ADR-RES ovarian, 99%; with T-47D breast, 66.2%; with BT-549 breast, 99%. The growth in the assay with MDA-MB-435 melanoma was 111%; in the assay on SW-620 colon, 105%; in the assay with MCF7 breast it was 75.4%; in the assay on HCT-116 colon, 85.1%; with HCC-2998 colon, 98.9%; with KM12 colon, 97.8%.
With `COc1cnc2c(c1)C(=O)c1c-2n(CCCNC(C)C)c(=O)c2cc([N+](=O)[O-])ccc12`, the growth with SR leukemia was -7.62% (active); in the assay with RPMI-8226 leukemia it was -25.1% (active); in the assay on OVCAR-8 ovarian, -47.6% (active); with OVCAR-5 ovarian it was -46.6% (active); in the assay on OVCAR-4 ovarian, -68.9% (active); in the assay on SK-OV-3 ovarian, -66.8% (active). Further, the growth in the assay with IGROV1 ovarian was -56.4% (active); in the assay on OVCAR-3 ovarian, -74.3% (active); in the assay on HS 578T breast, -31% (active); in the assay with NCI/ADR-RES ovarian, -39.9% (active); with T-47D breast, -24.9% (active); with BT-549 breast, -63.1% (active). Also, the growth with MDA-MB-435 melanoma was -95.8% (active); in the assay with SW-620 colon it was -38.8% (active); in the assay on MCF7 breast it was -47.4% (active); in the assay with HCT-116 colon it was -51% (active); in the assay with HCC-2998 colon it was -83.4% (active); in the assay on KM12 colon it was -39.8% (active).
Consider `O=C1c2cc3c(cc2-c2c1c1ccc(Cl)cc1c(=O)n2C[C@H](O)[C@@H](O)[C@H](O)CO)OCO3`, for which the growth with SR leukemia was 0.866% (active); in the assay with RPMI-8226 leukemia, 0.957% (active); in the assay with OVCAR-8 ovarian, 1.03% (active); with OVCAR-5 ovarian, -2.44% (active); with OVCAR-4 ovarian it was 18.6%; with SK-OV-3 ovarian, -23.1% (active). Moreover, the growth with IGROV1 ovarian was 9.99% (active); in the assay on OVCAR-3 ovarian it was -10.4% (active); in the assay with HS 578T breast it was 11.3%; in the assay on NCI/ADR-RES ovarian, 7.03% (active); with T-47D breast, -8.86% (active); in the assay on BT-549 breast, -1.82% (active). Also, the growth with MDA-MB-435 melanoma is -39.2% (active); with SW-620 colon, 2.65% (active); with MCF7 breast, 1.66% (active); with HCT-116 colon, 11.1%; in the assay with HCC-2998 colon it was 16.3%; in the assay on KM12 colon, 7.14% (active).
Turning to `NCCn1cc(-c2nc(-c3c[nH]c4ncccc34)cs2)c2ccccc21`, the growth with SR leukemia is 62.6%; in the assay on RPMI-8226 leukemia, 78.1%; in the assay with OVCAR-8 ovarian it was 86.7%; in the assay on OVCAR-5 ovarian it was 102%; with OVCAR-4 ovarian, 68.2%; in the assay on SK-OV-3 ovarian, 82.2%. Besides, the growth is 50.2% in the assay on IGROV1 ovarian; 90.8% in the assay with OVCAR-3 ovarian; 84.4% in the assay on HS 578T breast; 98.1% in the assay on NCI/ADR-RES ovarian; 22.6% in the assay with T-47D breast; 98.9% in the assay with BT-549 breast. The growth in the assay with MDA-MB-435 melanoma is 98.3%; with SW-620 colon, 96.1%; with MCF7 breast it was 60.4%; in the assay with HCT-116 colon it was 94.5%; in the assay with HCC-2998 colon, 93.8%; in the assay with KM12 colon, 73.4%.
Take `Cc1cc(N2CCOCC2)nc(N(CCCNc2ccnc3cc(Cl)ccc23)Cc2ccco2)n1`: the growth in the assay on SR leukemia is -11.4% (active); with RPMI-8226 leukemia, 19.4%; in the assay on OVCAR-8 ovarian it was 46.3%; in the assay with OVCAR-5 ovarian, 38.9%; in the assay on OVCAR-4 ovarian it was 50.4%; in the assay on SK-OV-3 ovarian it was 50.1%. Moreover, the growth was 10.9% in the assay on IGROV1 ovarian; 2.02% (active) with OVCAR-3 ovarian; 69.5% with HS 578T breast; 12.1% in the assay on NCI/ADR-RES ovarian; 35.3% with T-47D breast; 37.8% in the assay with BT-549 breast. Moreover, the growth in the assay on MDA-MB-435 melanoma is -20.1% (active); with SW-620 colon, 21.4%; in the assay with MCF7 breast it was 15.5%; in the assay on HCT-116 colon it was 7.37% (active); in the assay on HCC-2998 colon it was 87.9%; in the assay on KM12 colon, 33.3%.
For the molecule `COc1ccc(C2C(C#N)=C(N)Oc3c2sc2c(F)cccc32)cc1` (centres undefined), the growth with SR leukemia is 11.6%; in the assay on RPMI-8226 leukemia, 11.8%; in the assay with OVCAR-8 ovarian it was 25.9%; in the assay on OVCAR-5 ovarian, 69.3%; with OVCAR-4 ovarian, 65.7%; in the assay on SK-OV-3 ovarian, 20.7%. The growth in the assay with IGROV1 ovarian was 30.6%; in the assay on OVCAR-3 ovarian, -4.86% (active); in the assay with HS 578T breast, 42.4%; in the assay on NCI/ADR-RES ovarian it was 6.69% (active); in the assay on T-47D breast, 23.8%; in the assay with BT-549 breast, 37%. The growth in the assay with MDA-MB-435 melanoma was -23.9% (active); with SW-620 colon it was 25.1%; in the assay on MCF7 breast it was 15.4%; in the assay on HCT-116 colon it was 8.94% (active); in the assay on HCC-2998 colon, 85.2%; in the assay on KM12 colon, 35.5%.
